An excerpt weighted towards active compounds, which were near 12% of everything screened.
PLK1 PBD block – blocks phosphopeptide binding to human PLK1 polo-box domain; Potency, µM, usual class: inhibitors; Plk1 PBD binding of FITC phosphopeptide, fluorescence polarization; 360,000 tested, 2.8% active; P53350; AID 720504; note: series mostly up to about 57 µM; nearly all actives have a fitted effect of over 65% in size
HP1b chromo inh – blocks HP1-beta chromodomain binding to methylated histone tails | P83916 | AlphaScreen HP1-beta / biotin-H3K9me3 peptide binding | Potency, µM (top dose mostly 114 µM), actives largely listed as inhibitors | 390,000 tested, 0.56% active | AID 540317; note: nearly all actives have a fitted effect of over 70% in size
Target sequence (P83916 whole entry, looked up): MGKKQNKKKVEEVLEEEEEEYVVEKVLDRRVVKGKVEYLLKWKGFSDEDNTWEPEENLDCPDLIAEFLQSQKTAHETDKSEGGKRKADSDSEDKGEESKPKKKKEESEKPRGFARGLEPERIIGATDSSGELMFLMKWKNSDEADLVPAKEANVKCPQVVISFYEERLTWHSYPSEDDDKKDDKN
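AlphaScreen: HP1-beta (50 nM) preformed 30 min with biotin-H3(1-18)K9me3 peptide (50 nM) in PBS pH 7.4, 0.01% Tween-20. Compound added for 30 min at RT, then streptavidin donor/nickel chelate acceptor beads (10 ug/mL) for 30 min.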
G9a block – blocks human histone lysine methyltransferase G9a; Q96KQ7; G9a H3K9 monomethylation, AlphaScreen, 2 h; Potency, µM (top dose mostly 102 µM), hits mostly inhibitors; 350,000 tested, 8.8% active; AID 504332; note: nearly all actives have a fitted effect of over 75% in size
Target sequence (Q96KQ7 913-1193 limits assumed): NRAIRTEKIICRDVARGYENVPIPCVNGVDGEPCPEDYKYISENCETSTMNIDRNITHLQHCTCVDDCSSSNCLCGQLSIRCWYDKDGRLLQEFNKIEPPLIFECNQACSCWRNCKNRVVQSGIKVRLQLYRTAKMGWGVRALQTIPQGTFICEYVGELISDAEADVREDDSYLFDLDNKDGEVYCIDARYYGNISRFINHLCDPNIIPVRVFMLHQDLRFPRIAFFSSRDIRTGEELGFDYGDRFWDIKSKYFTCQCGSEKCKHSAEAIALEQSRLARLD
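Chemiluminescent proximity detection of H3K9 monomethylation, read after 10 min bead incubation in the dark. Reaction: 20 nM G9a, 500 nM biotin-H3K9 peptide, 20 uM SAM cofactor, 2 h, room temperature, following 15 min enzyme-compound preincubation.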
JMJD2A Tudor inh – inhibitors of human JMJD2A Tudor domain. O75164. AlphaScreen JMJD2A-Tudor / H3K4me3 peptide binding. Potency, µM (highest dose often 114 µM), actives largely listed as inhibitors. 390,000 tested, 4.4% active. AID 504339; note: nearly all actives have a fitted effect of over 50% in size
BAZ2B block – inhibitors of human BAZ2B bromodomain | Potency, µM (top dose mostly 114 µM), hits mostly inhibitors | 360,000 tested, 4.4% active | AlphaScreen BAZ2B-H3K14Ac peptide displacement | Q9UIF8; note: nearly all actives have a fitted effect of over 60% in size
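Compounds, titrated to a top concentration of 110 uM, were incubated 30 min at room temperature with preformed BAZ2B/acetyl-K14 H3 peptide complex (50 nM each). Proximity signal was measured by AlphaScreen after 20 min with beads.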
Sfp PPTase inh – Sfp phosphopantetheinyl transferase inhibition; Biochemical Sfp PPTase activity, qHTS; Potency, µM, most hits filed as inhibitors; 310,000 tested, 3.5% active; AID 1490;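 note: the enzyme is Sfp with the accession as filed and its product quenches rhodamine fluorescence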
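Fluorescence-quenching assay with 15 nM Sfp, 5 uM rhodamine-CoA and 12.5 uM BHQ-2-labelled ybbR peptide in pH 7.6 Hepes/MgCl2 buffer. Enzyme was pre-incubated with compound for 15 min at room temperature. Rate was taken from the 30-min fluorescence change (525/598 nm).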
Numbers stand for hits; [ ] = another dose, or the depositor's remark. Calls come from the whole dose curve; as a rule, active = well fitted curve in the direction sought with a large enough effect; inconclusive = small, poorly fitted or top-dose-only effect, or another doubt; inactive = no such curve, though single readings can be large; an effect the other way counts as inactive or inconclusive.

How did CC1Sc2ccc(S(=O)(=O)CCC(=O)N3CCc4ccccc43)cc2NC1=O (stereo unspecified) do in these assays?
PLK1 PBD block: 30µM; HP1b chromo inh: inactive; G9a block: inactive; JMJD2A Tudor inh: 25µM; BAZ2B block: inactive; Sfp PPTase inh: inactive

What do the screens show for `COc1ccc(/C=C/C(=O)OC(C)CN2CCCCC2)cc1` (stereo unspecified)?
PLK1 PBD block: inactive; HP1b chromo inh: inactive; G9a block: 20µM; JMJD2A Tudor inh: inactive; BAZ2B block: inactive; Sfp PPTase inh: inactive

What do the screens show for `Nc1ccccc1Oc1c(F)c(F)c(Oc2ccccc2N)c(F)c1F`?
PLK1 PBD block: inactive; HP1b chromo inh: inactive; JMJD2A Tudor inh: inactive; BAZ2B block: inactive; Sfp PPTase inh: inactive

What do the screens show for `COC(=O)c1ccccc1C[C@]1(C(=O)OC)C=C[C@H](C)[C@@H](c2ccccc2)N1C(=O)C(F)(F)F`?
Sfp PPTase inh: inactive

How did COc1cccc(NS(=O)(=O)c2ccc3c(c2)[C@H]2C=CC[C@H]2[C@@H](c2ccccc2Cl)N3)c1 do in these assays?
HP1b chromo inh: inactive; G9a block: inconclusive; JMJD2A Tudor inh: inactive; BAZ2B block: inactive

What do the screens show for `Cc1ccc(-n2c(=S)[nH]c3nc4c(cc3c2=O)COC(C)(C)C4)cc1`?
PLK1 PBD block: inactive; HP1b chromo inh: inactive; G9a block: inactive; JMJD2A Tudor inh: inactive; BAZ2B block: inactive; Sfp PPTase inh: inactive

How did O=C(N/N=C/c1ccc2c(c1)OCO2)c1ccccn1 do in these assays?
PLK1 PBD block: inactive; HP1b chromo inh: inactive; G9a block: inactive; JMJD2A Tudor inh: inactive; BAZ2B block: inactive; Sfp PPTase inh: 79µM

How did Cc1ccccc1Nc1nc(-c2ccccc2)c(C(=O)Nc2cccnc2)s1 do in these assays?
PLK1 PBD block: 30µM; HP1b chromo inh: inactive; G9a block: inactive; JMJD2A Tudor inh: inconclusive; BAZ2B block: inactive; Sfp PPTase inh: inactive

How did CCCc1cc(=O)oc2cc(OCC(=O)NC3CC(C)(C)NC(C)(C)C3)ccc12 do in these assays?
PLK1 PBD block: inactive; HP1b chromo inh: inactive; G9a block: inactive; JMJD2A Tudor inh: inactive; BAZ2B block: inactive; Sfp PPTase inh: inactive

What do the screens show for `CCN(CC)CCNCc1cc(Br)ccc1OCC(=O)NCc1ccccc1`?
PLK1 PBD block: inactive; HP1b chromo inh: inactive; G9a block: inactive; JMJD2A Tudor inh: inactive; BAZ2B block: inconclusive; Sfp PPTase inh: inactive

How did CSc1nsc(SC)c1C(=O)Nc1ccc(C)cc1 do in these assays?
PLK1 PBD block: inactive; HP1b chromo inh: inactive; G9a block: 25µM; JMJD2A Tudor inh: inactive; BAZ2B block: inconclusive; Sfp PPTase inh: inactive

What do the screens show for `COc1ccc(C(=O)c2ccc(CC#N)s2)cc1`?
PLK1 PBD block: inactive; HP1b chromo inh: inactive; G9a block: inconclusive; JMJD2A Tudor inh: 79µM; BAZ2B block: inconclusive; Sfp PPTase inh: inactive

How did Oc1c(C(Nc2cccc(C(F)(F)F)c2)c2cccnc2)ccc2cccnc12 (stereo unspecified) do in these assays?
PLK1 PBD block: inactive; HP1b chromo inh: inconclusive; G9a block: 8.9µM; JMJD2A Tudor inh: 56µM; BAZ2B block: 20µM; Sfp PPTase inh: inconclusive

Results for O=[N+]([O-])c1ccc2nc(-c3ccncc3)[nH]c2c1 ?
PLK1 PBD block: inactive; HP1b chromo inh: inactive; G9a block: inconclusive; JMJD2A Tudor inh: inactive; BAZ2B block: inactive; Sfp PPTase inh: inactive

Results for CCOc1cccc(-c2nn(-c3ccccc3)cc2/C=C(/C#N)C(=O)NCCCn2ccnc2)c1 ?
PLK1 PBD block: inactive; HP1b chromo inh: inconclusive; G9a block: inconclusive; JMJD2A Tudor inh: inconclusive; BAZ2B block: 35.5µM; Sfp PPTase inh: inconclusive

Results for O=c1[nH]c(/C=C\c2cccs2)nc(O)c1[N+](=O)[O-] ?
PLK1 PBD block: inconclusive; HP1b chromo inh: inactive; G9a block: inconclusive; JMJD2A Tudor inh: inconclusive; BAZ2B block: inactive; Sfp PPTase inh: inactive

How did COc1ccc(OCc2nc(C#N)c(NCc3ccccc3Cl)o2)cc1 do in these assays?
HP1b chromo inh: inactive; G9a block: inactive; JMJD2A Tudor inh: inconclusive; BAZ2B block: inconclusive

Results for Oc1ccc(-c2ccccc2)cc1CN1CCCCCC1 ?
PLK1 PBD block: inactive; HP1b chromo inh: inactive; G9a block: inactive[2.33 µM]; JMJD2A Tudor inh: inactive; BAZ2B block: inactive; Sfp PPTase inh: 89µM

What do the screens show for `O=c1cc(-c2ccccc2)oc2cc(O)c(O)cc12`?
G9a block: inconclusive; Sfp PPTase inh: inactive
